Out of some 53,000 sequences screened, about 3,700 (7%) were called active. This is one part of a sample in which actives are shown more often than they occur. Values without a mark were called inactive.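 How the source made its calls: active means gene knockdowns whose robust z-score for IL-1 alpha signal is at least 2 or at most -2, so actives lie on both sides; inactive means the rest.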

The assay is described as follows: Components of the Cytosolic LPS Sensing Pathway: Gene Identification via Genome-wide siRNA Screen.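 Further: robust z of the log signal after scaling to non-targeting control siRNA wells of the plate.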 The conditions noted are these: RAW264.7 macrophages, IL-1a HTRF, actives lie on both sides, screened at 100 nM (by protocol), cells primed 5 h with Pam3CSK4 first. The method in brief:
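IL-1a HTRF of supernatants after 24 hour LipidA transfection of Pam3CSK4-primed (5 hours) RAW264.7 cells, 48h post-siRNA transfection (100 nM). Scores: percent of plate negative-control median, then log-based robust z-score.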
On the technique in general: TR-FRET usually uses a lanthanide donor and a delayed reading to cut background.
On to GGAAAAAAGGUCUGUAAAUTT against Ubl4b, for which the z-score was 0.223.

As to CCUGCACAACUGGAAACCUTT against Nectin2, the z-score is -2.16 (active).

As for GGAUCCGUUUUGGUGGAAUTT against Enpp4, the z-score was 0.255. Consider GGAUUCCUGAUUUCUUCAUTT against Snip1, for which the z-score was 0.915. In the case of CCCGAUGAAGUGUUUUUAGTT against Oosp1, the z-score is -0.753.

Take GGUGCCUUCUGUAAACGAGTT against Foxc2: the z-score is 2.81 (active). For GGAUUCAAGGAAGGCCUUCTT against Myl7, the z-score is -0.146. The result for GUUAACCCUGAGCCUAAACTT against Spata3 reads 0.356. Then CCAACAUCGAGCUAGCCACTT against Psma5, with -2.28 (active). Then GGGAUUCAGACAUGUGCUGTT against 4930503E14Rik, with -0.658; and CCAAUUGAAACUCUUUUCCTT against Thada, with 0.562. In the case of GGAGGUGCUAACCUAACAGTT against Ggh, the z-score was -1.1. As to CCCUAAUUCUUAGGCCUUUTT against Bloc1s3, the z-score is -0.242.

GGAAGUCCAUCAGCUUUAUTT against Wdr78: the z-score is 2.29 (active). The result for CCUAAACUACAGGAAUUUATT against D830014E11Rik reads -0.0293; that for GGCUGAAUCGGCAUUUCCATT against Klhdc3, -0.184; that for GGAGUUCAGGUAUCCCUGATT against Nomo1, -0.109. Then GGCUCCUGUGCAUAUCUAATT against Olfr116, with -0.449; and GGAUCAGACAUGCAAGAGGTT against Xlr5c, with -1.81. The result for GGGUUUAUGUUGCCGACUCTT against Setd7 reads 2.04 (active); that for CGGACAAGAUAAAGUGUGUTT against Lypd9, -1.07. Take GGCCAACUUCCUUUUUAAATT against Tomm40: the z-score was -0.0619. Then GGAUAUGUGUUCAUCCUGUTT against Lrrc18, with 0.0347; and GGCCAUUGGACACAGAAUCTT against Rpl35a, with 2.28 (active). The result for GGGAAUCUUGGCAUGAUGGTT against Olfr1030 reads -0.325; that for GGCAGCUAUUGCUCUGGAATT against 5730596B20Rik, -0.293; that for GGUUCACAGAAAUGGAUGATT against Zfp507, -2.91 (active). The result for GGGCAAUGGAAGAAUUCCUTT against BC030500 reads -1.69; that for GGCUCUUCACUCAUGUAUGTT against Olfr703, -0.931.

Turning to GCUCACUCUUUCCAACUAUTT against Ubox5, the z-score was 0.465. Regarding GCAGAAUAGCUGAUGACAGTT against Galnt15, the z-score was -0.155. Then GGCGCAAUGCUCAUGUGAATT against Gzmc, with -0.54. The result for GGGAGACCUGCUACUAUUGTT against Gtf3c2 reads 2.58 (active); that for CCUUGAUUGAGCCUGACUUTT against Hook2, 0.543; that for GGACACAUAAUGUCUACCUTT against Unc93a, -0.629. The result for GGUAUUAUGAGACAGGAAGTT against Pax5 reads -1.61; that for GGCCACAAAGACUCUGUGATT against Aamp, -2.25 (active). With GCGUGAGUCCCUAUAUGAATT against Tmem177, the z-score is 2.98 (active).

In the case of GCGAGAUUGGUGCAAAACUTT against Grem1, the z-score is -1.43. The result for GCUAAGAAUAGGAGUUAGATT against Ift57 reads 0.419; that for GGACCUGUGUGCUGAGUUGTT against Matn4, -1.59. Then GGCAUUCAGGAAGUUACUGTT against Krt75, with -1.63. Then GGGUAUAGGGAUGGUGAAUTT against Ppil1, with 0.834; and GGCAGACAACGUGUCACCUTT against Aldh1a3, with -0.883; and GCUAGAGGUGACUGAUGUCTT against Tti1, with -1.26.

Regarding GGAAAACUACUAAAAAGUCTT against Zfp938, the z-score is -0.31. As for GGACCUGAGAGACUCUUUGTT against Ip6k2, the z-score is -3 (active).

On to GCCAAAUUAAGUAUCUUGATT against Lamp2, for which the z-score was 0.371. The result for GCAGUUCAAGUCUUGAAUATT against Olfr934 reads -1.09; that for GGCUUGUGAAUGGAAAUAATT against Hsp90aa1, -0.416.

Turning to GCAGGGAUCUGGAUUUAAUTT against Arf5, the z-score is 3.37 (active).

As to GCCUGAUACCUUGAAGGAATT against Qpctl, the z-score was -0.382. On to GCUUUCCACCACGUACUGATT against Plekha6, for which the z-score is -0.0754. The result for AGAGAGAUAUUGUUCAUCATT against Psg22 reads 0.11; that for GGCAACAAAUCAAAGCAGCTT against Anxa7, 1.4. The result for GGAAUUUUCUCGAUUUCACTT against Pde6b reads 1.13; that for CCCAGCUUUUCAACUUGCUTT against Tmc4, -1.19; that for CGCAGUAGCGAAGAAUUACTT against Sel1l3, 2.46 (active).

Turning to GGCUUUCGUUUACAACAAGTT against Naglu, the z-score was -0.414.

Turning to GGUAAUACCACCUCACCUUTT against Fam214b, the z-score was -0.0713. In the case of GGUGAUGUAUGUUACGCUGTT against Srsf1, the z-score is -0.00436. The result for GCUCGAGGCUUAGAAGACUTT against Hspb3 reads 2.23 (active); that for GGAACUGGAUCAAGAAUUUTT against Hhat, 0.0393. Then GGAAUCGGUGUAUUCGUUUTT against Sectm1b, with 0.593. Consider GACUUCAGACAAAUAGUGCTT against Lce1i, for which the z-score was -1.24. Turning to GCUGUGCCCUAAAGACUGGTT against Clec2m, the z-score is 2.27 (active). In the case of GGGAGAUGUAUGCUUGCUCTT against Evi2a, the z-score was 0.934. Then GGAGUGAAGGCCAGCUGAATT against Son, with -0.848.

On to GGAUUCCAGAGAAAUGUGATT against Lrrc66, for which the z-score is -2.62 (active). For GCCAUGUAGCACGUAACAGTT against Haus6, the z-score is -0.368.

Consider GGUCCAUCAGGAAAAUCAATT against Obox6, for which the z-score was 0.0445. The result for GUAUAGUGUAUCUCAUCAUTT against Olfr1107 reads 1.56; that for GGUGGUGGAGAAGAUAGGATT against Pax8, -1.05; that for “GGAGAACAGACACAGGGUGTT against Dlgap5”, -0.284. With GCAGAAAAACAUCCACGACTT against Spn, the z-score was -2.01 (active). Then GGAAAACAACGAAUUGCUCTT against Uri1, with 0.791; and GGCAUUGAUCACUGACAGCTT against 9530077C05Rik, with 0.827.

For the sequence GUACUAGCUAAUUGGGCCATT against Speer4b, the z-score was 0.651. The result for GGGACUGGACCCAUACAAUTT against Cox5b reads 4.27 (active); that for GCUAAUGAUUUCCGCUUUGTT against Tyw1, 0.367; that for GCCAAUUUGACUUGUAAGUTT against Slc22a3, 1.4. GGGACAACAUUCAAAGGUCTT against Hdgfl1: the z-score is -0.322.

GCAAGCUAAUGAGCUACAATT against Samd9l: the z-score is -0.107. For GCACAGCUACCAUUCACAATT against Nxpe2, the z-score is -1.97. Turning to GGCUCGUCAAAUCAAGUAUTT against H2bc6, the z-score was -2.37 (active). In the case of GGGUAACAUGAAGAUCAAUTT against Rnf19a, the z-score was 0.488. Consider CGCCCAAAUUGACUAUUUGTT against Fam214b, for which the z-score was 0.351. As to GGAGUGCUUUUAAAUCCCUTT against Rreb1, the z-score was -1.43. CGAGUGUUUGGACAACAAUTT against Ldlr: the z-score was 0.391. The result for GCAGUCAUUCAAGGUUCCUTT against Hmces reads -0.231; that for GCCAAGAGUUUGAUAUAUATT against Plekhg3, 1.79; that for CCCGGAGUGGUCAGAAGUATT against Mapkapk2, -0.376. The result for GCGCAAAAGGACCUAUGAGTT against Rela reads -0.342. For GGAAACAGAGCAAGGAAAATT against Gas7, the z-score was 0.613. Take CGAACCAUAGCUAGCUCCATT against Klhdc8b: the z-score was -0.869. As to CGGCAUGAGCAGUUUAUAUTT against Col19a1, the z-score was -1.04. Then GGAAGAAAUAGAGUUUUACTT against Ephx2, with 3.42 (active); and GGGCAUCAGCAUUUGGUCATT against Med1, with 0.698. Then CCUUCGUAGCCUGUAUCAUTT against Myadm, with -0.173; and GGAAUGAUGAAGAGUGUCCTT against Btla, with -0.0564. The result for GGAUGAUGAAUGCAAUUAATT against Eed reads -0.882; that for GCCUUUCAUGGAUUAACCUTT against Gsdmc, -2.03 (active). Regarding GGACAACUCAAUUCUAAAATT against 4921522P10Rik, the z-score is -1.22. The result for GGGCAGAGGCAUUUCUGUATT against Psg23 reads 1.76. As for GGCUUUCAAGAUUCAGUGATT against Gsta1, the z-score is 0.103. Regarding GGCCAGUCAAGGUUGGAUUTT against Gpr152, the z-score is -0.32.

As for GCUUGUAGGUGGAUACAUGTT against Slc30a4, the z-score is -0.161. Then GCCAUGCUCACUGAACUUCTT against Nanp, with -2.3 (active).

The record behind these values is PubChem BioAssay AID1508600 (Functional Genomics Laboratory (NCATS/FGL), 2020).
